Results reported in the supplement of paper PMC6555819.

Key:
Test in all cases: PBM binding z-score (relative to random genomic background probes); higher = stronger binding; sequences stand for … in GC…GCGATTGACAGCGTAGAATGAAGG
[1] = test system: FXR:RXRa (NR concentration 270 nM, RXRa partner concentration 90 nM)
Procedure, shortened: (§1)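 For binding z-scores, the reference was random background probes on custom Agilent 4×180K protein-binding microarrays. These arrays were incubated 1 h with ligand-free nuclear receptor dimers in PBS pH 7.4, 2% milk, 0.02% Triton X-100, 1 mM DTT, 0.2 mg/mL BSA and 0.4 mg/ml salmon testes DNA. Fluorescence was scanned after antibody detection of each partner (one per run) and regression-normalized.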

[2] = test system: LXRa:RXRa (NR concentration 270 nM, RXRa partner concentration 90 nM)
Procedure, shortened: as §1

[3] = test system: LXRa homodimer (NR concentration 270 nM)
Procedure, shortened: as §1

[4] = test system: LXRb:RXRa (NR concentration 270 nM, RXRa partner concentration 90 nM)
Procedure, shortened: as §1

[5] = test system: LXRb homodimer (NR concentration 270 nM)
Procedure, shortened: as §1

[6] = test system: PPARa:RXRa (NR concentration 270 nM, RXRa partner concentration 90 nM)
Procedure, shortened: as §1

[7] = test system: PPARg:RXRa (NR concentration 180 nM, RXRa partner concentration 90 nM)
Procedure, shortened: as §1

[8] = test system: PPARg:RXRa 270nM:90nM, anti-RXR (NR concentration 270 nM, RXRa partner concentration 90 nM)
Procedure, shortened: as §1

[9] = test system: PPARg:RXRa 30nM:10nM, anti-RXR (NR concentration 30 nM, RXRa partner concentration 10 nM)
Procedure, shortened: as §1

[10] = test system: PPARg:RXRa 90nM:30nM, anti-RXR (NR concentration 90 nM, RXRa partner concentration 30 nM)
Procedure, shortened: as §1

Row | Sequence | PBM binding z-score [1] | PBM binding z-score [2] | PBM binding z-score [3] | PBM binding z-score [4] | PBM binding z-score [5] | PBM binding z-score [6] | PBM binding z-score [7] | PBM binding z-score [8] | PBM binding z-score [9] | PBM binding z-score [10]
1 | AGTCAACGTTCAGGACGAGGTAACGTAAAGCACG | -0.0969 | -0.468 | -0.628 | -0.496 | -0.581 | -0.416 | 0.73 | -0.278 | -0.327 | -0.0729
2 | TCTGTTAGTTGATTAGGGCAACCGAAACAGCGGA | 0.614 | 0.576 | 0.141 | 0.571 | 1.9 | 0.523 | 0.000964 | 1.9 | 3.28 | 2.74
3 | TTGAGTAGGTTACCAATGGGGCATTCAGCTTTCT | 0.0857 | 1.41 | -0.22 | 1.21 | -0.0643 | 1.36 | 1.23 | 1.9 | 1.01 | 1.5
4 | ATCTCTAGGTAACCAAGTTCGGTGAATGCCGAAC | 0.162 | 0.167 | 0.0553 | 0.11 | 0.555 | 0.569 | 0.336 | 0.74 | 0.0695 | 0.909
5 | CTCGAAAGGTCGTGCTCAGGGGAGTATACCAAAC | 4.81 | 3.33 | 0.243 | 3.32 | 0.229 | 4.69 | 2.3 | 3.33 | 0.905 | 2.16
6 | AGAATAAGGTTAAGATCAGGGAAACAGAATACAT | 2.47 | 2.22 | 0.239 | 2.09 | 0.458 | 3.06 | 1.75 | 1.62 | 0.741 | 1.19
7 | AGAATGAGGTTATACGTAGATGAGGGAAGAAAGT | 2.17 | 1.97 | 0.0433 | 1.72 | 0.276 | 3.19 | 2.17 | 2.49 | 1.05 | 1.88
8 | CGTACTGGGCCACGAAAGGTCATTGATTCAGTGA | 4.13 | 4.99 | 5.16 | 4.46 | 0.336 | 4.75 | 4.87 | 4.93 | 2.22 | 4.16
9 | CCGACTAGGTTATGGGGCATTCAGGCAACGGTGA | 0.258 | 0.306 | 0.00117 | 0.464 | -0.646 | 1.81 | 3.22 | 4.17 | 1.77 | 3.95
10 | TCAGACAGGTGAAGGGAACTCAGGTACGCAGTCG | 0.945 | 0.772 | 0.0804 | 0.859 | 0.193 | 1.25 | 0.602 | 2.23 | 3.93 | 2.93
11 | CCTAGTTGGTCAGGAGGTGACACACCGGATATGA | 0.076 | 0.0334 | 0.0506 | 0.214 | -0.0582 | 1.17 | 1.04 | 1.33 | 0.0174 | 0.666
12 | CCGACTGGGGCAAGGCTACCATAACGCACAGCCA | -0.0743 | -0.335 | -0.467 | -0.273 | -1.05 | -0.00984 | 1.08 | 0.83 | -0.201 | 0.0921
